EPAC1 ag val: Validation qHTS for agonist of cAMP-regulated guanine nucleotide exchange factor 3 (EPAC1); Rap guanine nucleotide exchange factor 3 (Homo sapiens), O95398; EPAC1 Rap1b BODIPY-GDP exchange, fluorescence; Potency, µM, actives largely listed as activators; 16,000 compounds, 1% hits; further: nearly all actives have a fitted effect of over 70% in size
Target sequence (O95398 whole entry, looked up): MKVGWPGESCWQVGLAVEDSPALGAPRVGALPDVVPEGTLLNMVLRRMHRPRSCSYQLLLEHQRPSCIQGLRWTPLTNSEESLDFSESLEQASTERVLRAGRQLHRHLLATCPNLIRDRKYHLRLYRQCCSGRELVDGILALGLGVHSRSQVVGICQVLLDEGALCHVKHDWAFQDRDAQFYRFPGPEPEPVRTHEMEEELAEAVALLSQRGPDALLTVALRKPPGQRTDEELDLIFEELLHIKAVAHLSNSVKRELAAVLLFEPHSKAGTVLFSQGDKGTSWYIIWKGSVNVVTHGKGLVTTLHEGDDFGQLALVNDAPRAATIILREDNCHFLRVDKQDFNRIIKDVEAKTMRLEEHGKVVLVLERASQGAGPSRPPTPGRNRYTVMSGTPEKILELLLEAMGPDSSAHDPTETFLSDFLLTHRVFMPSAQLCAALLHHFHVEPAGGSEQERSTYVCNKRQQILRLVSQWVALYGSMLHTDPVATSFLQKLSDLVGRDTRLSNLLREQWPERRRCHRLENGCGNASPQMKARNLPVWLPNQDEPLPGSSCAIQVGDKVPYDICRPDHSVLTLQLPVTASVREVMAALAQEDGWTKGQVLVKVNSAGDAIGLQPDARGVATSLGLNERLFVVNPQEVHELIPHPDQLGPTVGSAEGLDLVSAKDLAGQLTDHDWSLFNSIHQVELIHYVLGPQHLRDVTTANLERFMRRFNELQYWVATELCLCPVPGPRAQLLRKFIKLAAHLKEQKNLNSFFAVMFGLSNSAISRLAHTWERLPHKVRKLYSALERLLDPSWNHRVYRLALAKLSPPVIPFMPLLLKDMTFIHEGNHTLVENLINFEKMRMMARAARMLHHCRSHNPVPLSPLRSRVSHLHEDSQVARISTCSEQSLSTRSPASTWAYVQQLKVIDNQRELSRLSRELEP
EPAC2 antag: Validation qHTS for antagonist of cAMP-regulated guanine nucleotide exchange factor 4 (EPAC2); 16,000 compounds, 1.7% hits; Potency, µM (top dose mostly 112 µM), most hits filed as inhibitors; Rap guanine nucleotide exchange factor 4 (Homo sapiens), Q8WZA2; AID 1645886, 2021; EPAC2 Rap1B BODIPY-GDP exchange, fluorescence; further: nearly all actives have a fitted effect of over 40% in size
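Fluorescent exchange read-out: 100 nM EPAC2 with 250 nM RAP1B–BODIPY-GDP and 50 uM GDP; BODIPY-GDP release lowers fluorescence. Read at 480/540 nm every 5 min for 30 min at room temperature; normalized to 6.5 mM cAMP.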
Of the large screens only hits and unclear results are named; the others gave an inactive call; ! = a repeat was not active. The list is not random: actives were taken first. Their share in the collection is about 2.9%. The call rests on the fitted dose curve; in most records, active means well fitted curve in the direction sought with a large enough effect; inconclusive means small, poorly fitted or top-dose-only effect, or another doubt; inactive means no such curve, though single readings can be large; an effect the other way counts as inactive or inconclusive.

CCC/C=C/C=C/C(=O)O[C@H]1/C(=C/C(=O)OC)C[C@H]2C[C@H]([C@@H](C)O)OC(=O)C[C@H](O)C[C@@H]3C[C@H](OC(C)=O)C(C)(C)[C@](O)(C[C@@H]4C/C(=C/C(=O)OC)C[C@H](/C=C/C(C)(C)[C@]1(O)O2)O4)O3	none
C=CC[C@]1(O)CC[C@H]2[C@@H]3CCC4=CCCC[C@@H]4[C@H]3CC[C@@]21C	none
O=S(=O)(O)C(F)(F)C(F)(F)C(F)(F)C(F)(F)C(F)(F)C(F)(F)C(F)(F)C(F)(F)F	EPAC2 antag 100µM
C=C[C@H]1CN2CC[C@H]1C[C@H]2[C@H](OC(=O)OCC)c1ccnc2ccc(OC)cc12	none
CCCCCCC(C)(C)c1ccc([C@@H]2C[C@H](O)CC[C@@H]2CCCO)c(O)c1	EPAC2 antag 28µM
CN[C@]1(c2ccccc2Cl)CCCCC1=O	none
CCCCCC1C(=O)O[C@H](C)[C@@H](NC(=O)c2cccc(NC=O)c2O)C(=O)OC(C)C1OC(=O)CC(C)C (stereo partly drawn)	EPAC2 antag 56µM
C[C@]12CC[C@H]3[C@@H](CCC4=CC(=O)CC[C@@]43C)[C@@H]1CC[C@@H]2OC(=O)CCc1ccccc1	none
NCCc1cc(O)c(O)cc1O	EPAC1 ag val 112µM
O=c1[nH]cc(N(CCCl)CCCl)c(=O)[nH]1	EPAC2 antag 71µM
[S]=[Sb](=[S])[S][Sb](=[S])=[S]	none
N#CC(C#N)=Cc1cc(O)c(O)c(O)c1	EPAC2 antag 89µM!
O=C(O)COc1ccc(Cl)cc1Cl	none
C[C@@H]1[C@@H]2Cc3ccc(O)cc3[C@@]1(C)CCN2CCc1ccccc1	none
O=C1C[C@@H]2OCC=C3CN4CC[C@]56c7ccccc7N1[C@H]5[C@H]2[C@H]3C[C@H]46	none
C[C@@H](N)C(=O)c1ccccc1	none
COc1ccc2c3c([nH]c2c1)C(C)=NCC3	EPAC1 ag val inconclusive
NC(=O)[C@H](Cc1ccccc1)NC(=O)[C@H](Cc1c[nH]c2ccccc12)NC(=O)[C@@H]1CCCN1C(=O)[C@@H](N)Cc1ccc(O)cc1	none
CCCC[C@H]1C(=O)O[C@H](C)[C@H](NC(=O)c2cccc(NC=O)c2OC)C(=O)O[C@@H](C)[C@@H]1OC(=O)CC(C)C	EPAC2 antag inconclusive
CCOC(=O)/C=C(C)/C=C/C[C@@H](C)CCCC(C)C	none
Oc1c(Cl)c(Cl)c(Cl)c(Cl)c1Cl	EPAC2 antag 14µM
Oc1cc(Cl)ccc1Oc1ccc(Cl)cc1Cl	EPAC1 ag val inconclusive, EPAC2 antag 11µM!
Cc1ccc2c(c1)[C@]13CCCC[C@@H]1[C@H](C2)N(C)CC3	none
CC1=NCCc2c1[nH]c1cc(O)ccc21	EPAC1 ag val 79µM
Cl.Cl.Cl.Cl.Cl.Cl.N.N.N.N.NNNNN.NNNNN.O.O.[Ru].[Ru].[Ru]	EPAC2 antag 56µM
O=C1Nc2ccc(Cl)cc2C(c2ccccc2)=NC1O (stereo not drawn)	EPAC2 antag inconclusive
COc1ccc(CCN)cc1O	none
CCC(=O)O[C@H]1[C@@H](N2CCCCC2)C[C@H]2[C@@H]3CC[C@H]4C[C@H](OC(C)=O)[C@@H](N5CCCCC5)C[C@]4(C)[C@H]3CC[C@@]21C	none
CC(=O)O[C@H]1C[C@H](O[C@H]2[C@@H](O)C[C@H](O[C@H]3[C@@H](O)C[C@H](O[C@H]4CC[C@@]5(C)[C@H](CC[C@@H]6[C@@H]5C[C@@H](O)[C@]5(C)[C@@H](C7=CC(=O)OC7)CC[C@]65O)C4)O[C@@H]3C)O[C@@H]2C)O[C@H](C)[C@H]1O[C@@H]1O[C@H](CO)[C@@H](O)[C@H](O)[C@H]1O	none
Cc1c(C(=O)c2cccc3ccccc23)c2cccc3c2n1[C@H](CN1CCOCC1)CO3	EPAC1 ag val inconclusive
N[C@@H](CCl)C(=O)O	none
O=C1OC2(c3cc(Br)c(O)cc3Oc3c2cc(Br)c(O)[c]3[Hg])c2ccccc21 (stereo not drawn)	EPAC1 ag val 40µM!
CCCn1c(C)c(C(=O)c2cccc3ccccc23)c2ccccc21	EPAC2 antag 20µM
CN(C)CCCCCCN(C)C (tested in a mixture with another compound)	none
NC(Cc1cc(O)c(O)cc1O)C(=O)O (stereo not drawn)	EPAC2 antag 13µM
CC(=O)[C@@]1(O)CC[C@H]2[C@@H]3CCC4=CC(=O)CC[C@]4(C)C3(F)[C@@H](O)C[C@@]21C (stereo partly drawn)	none
O=C(C[C@@H]1NCCC[C@H]1O)Cn1cnc2cc(Br)c(Cl)cc2c1=O	none
CC(C)[C@H]1C(=O)N2CCC[C@H]2[C@]2(O)O[C@](NC(=O)[C@@H]3C[C@@H]4c5cccc6[nH]cc(c56)C[C@H]4N(C)C3)(C(C)C)C(=O)N12	none
CC(C)CCC(=O)O[C@H]1CC[C@H]2[C@@H]3CCC4=CC(=O)CC[C@]4(C)[C@H]3CC[C@]12C	none
O=C(O)c1ccccc1-c1c2cc(Br)c(=O)cc-2oc2[c]([Hg])c(O)c(Br)cc12	EPAC1 ag val inconclusive
N#C/C(=C\c1ccc(O)c(O)c1)C(N)=S	EPAC2 antag inconclusive
O=C1CN=C(c2ccccc2)c2cc(Cl)ccc2N1CC1CC1	EPAC2 antag 22µM

Screening results as filed in PubChem BioAssay.
